Among the data in PubChem BioAssay (Tox21) are Potency values, retold here.

Records with an inconclusive call do not appear. The source made the active and inactive calls. Unless noted, calls follow the shape of the dose curve; as a rule, active = well fitted curve in the direction sought with a large enough effect in the repeat runs; inconclusive = weak or mixed curves; inactive = no such curve, though single readings can be large; an effect the other way counts as inactive or inconclusive.

The nature of experiment [1]: Caspase-3/7 induction in HepG2 cells by small molecules, qHTS assay (AID 1346978). Also: nearly all actives have a fitted effect of over 15% in size. Also: potency is read from the fitted curve at half-maximal effect. In short, it runs like this: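 Wild-type HepG2 cells (2,000/well) were settled 5 h at 37 C, 5% CO2, then exposed to compounds in DMSO for 17 h. Caspase-3/7 activity was read by luminescence 30 min after adding Caspase-Glo 3/7 reagent at room temperature.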
On the technique in general: qHTS replaces the single test concentration by a dilution series.

Experiment [2] in a line: Caspase-3/7 induction in CHO-K1 cells by small molecules, qHTS assay (AID 1346980). Also: nearly all actives have a fitted effect of over 15% in size. In short, it runs like this:
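Wild-type cells were seeded at 1,500 per well and settled 5 hr at 37 C, 5% CO2, then exposed to DMSO-dissolved compounds for 17 hr. Caspase-Glo 3/7 reagent was added, and luminescence was read after 30min at room temperature.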

Experiment [3] in a line: Caspase-3/7 induction in HepG2 cells by small molecules, qHTS cell viability counter screen (AID 1346981). Also: series mostly up to about 92 µM; nearly all actives have a fitted effect of over 30% in size. In short, it runs like this:
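After a 5-hr attachment period at 37 C and 5% CO2, wild-type HepG2 cells received compounds in DMSO. Sixteen hours later CellTiter-Fluor was dispensed and the fluorescent signal quantified after a further hour.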

Experiment [4] has as its target Acetylcholinesterase (Homo sapiens) (UniProt P22303). The experiment in a line: Acetylcholinesterase (AChE) small molecule antagonists: colormetric cell-based qHTS assay (AID 1347395; calls by dose curve; also: nearly all actives have a fitted effect of over 30% in size; also: potency is read from the fitted curve at half-maximal effect). The method in brief: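 Colorimetric readout: DTNB quantifies thiocholine from acetylthiocholine hydrolysed by endogenous AChE of SH-SY5Y cells (2,000/well, plated overnight). Compound pretreatment 30 min, substrate incubation 90 min, both 37 C.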

For experiment [5] the target is unchanged. The experiment is described as follows: Acetylcholinesterase (AChE) small molecule antagonists: fluorescence cell-based qHTS assay (AID 1347398; calls by dose curve; also: nearly all actives have a fitted effect of over 50% in size; also: potency is read from the fitted curve at half-maximal effect). The conditions noted are these: Potency: AChE activity. In short, it runs like this: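 Cellular AChE inhibition: SH-SY5Y cells treated with test chemical for 30 min at 37 C, then acetylthiocholine hydrolysis followed over 40 min at room temperature via thiocholine-reactive Thiolite Green fluorescence (490/520 nm).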

Experiment [6] has the same target. The experiment in a line: Acetylcholinesterase (AChE) small molecule antagonists: enzyme-based qHTS assay with human liver microsomes (AID 1347399; calls by dose curve; also: nearly all actives have a fitted effect of over 60% in size; also: potency is read from the fitted curve at half-maximal effect). To be noted: Potency: qHTS inhibition. The method in brief:
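Recombinant human AChE (50 mU/mL in the enzyme mix) and human liver microsomes (0.25 mg/mL final) were preincubated with compound and NADPH (0.25 mg/mL final) for 30 min at 37 C. Acetylthiocholine/DTNB was then added; thiocholine was read colorimetrically after 10 min at room temperature.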

Experiment [7] addresses Cytochrome P450 2D6 (Homo sapiens) (UniProt P10635). The experiment in a line: Cytochrome P450 Family 2 Subfamily D Member 6 (CYP2D6) small molecule antagonists: luciferase reporter qHTS assay (AID 1671196). Also: nearly all actives have a fitted effect of over 50% in size. Also: potency is read from the fitted curve at half-maximal effect. In short, it runs like this:
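Room-temperature luminescent CYP2D6 activity assay: compound preincubated 10 min with enzyme–substrate mix, NADPH-initiated reaction 1 h, detection reagent 20 min before reading.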

For experiment [8], the target named is Cytochrome P450 2C19 (Homo sapiens) (UniProt P33261). The experiment is described as follows: Cytochrome P450 Family 2 Subfamily C Member 19 (CYP2C19) small molecule antagonists: luciferase reporter qHTS assay (AID 1671197). Also: nearly all actives have a fitted effect of over 65% in size. Also: potency is read from the fitted curve at half-maximal effect. The method in brief: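 P450-Glo CYP2C19 system: enzyme-substrate mix with compound 10 min at room temperature, then NADPH regeneration solution, 1 h at 37C. Proluciferin-to-luciferin conversion detected by luminescence after 20 min with detection reagent; ketoconazole as positive control.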
Cytochrome P450 2C19 (Homo sapiens), sequence (P33261 whole entry, looked up): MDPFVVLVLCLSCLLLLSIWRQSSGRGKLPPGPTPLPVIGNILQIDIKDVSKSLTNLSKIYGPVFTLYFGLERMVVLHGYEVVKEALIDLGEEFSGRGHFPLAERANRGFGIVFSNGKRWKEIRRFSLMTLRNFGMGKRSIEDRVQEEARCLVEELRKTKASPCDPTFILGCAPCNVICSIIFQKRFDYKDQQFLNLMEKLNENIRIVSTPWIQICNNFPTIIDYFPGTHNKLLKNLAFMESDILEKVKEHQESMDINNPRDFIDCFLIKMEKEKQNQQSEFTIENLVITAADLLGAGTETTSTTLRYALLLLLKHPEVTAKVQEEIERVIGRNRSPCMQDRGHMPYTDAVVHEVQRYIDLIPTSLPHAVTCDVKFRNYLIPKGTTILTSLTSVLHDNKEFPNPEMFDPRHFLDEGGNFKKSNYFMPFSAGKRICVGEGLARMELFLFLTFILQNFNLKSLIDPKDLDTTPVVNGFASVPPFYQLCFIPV

The target in experiment [9] is Cytochrome P450 2C9 (Homo sapiens) (UniProt P11712). The experiment in a line: Cytochrome P450 Family 2 Subfamily C Member 9 (CYP2C9) small molecule antagonists: luciferase reporter qHTS assay (AID 1671198). Also: nearly all actives have a fitted effect of over 50% in size. Also: potency is read from the fitted curve at half-maximal effect. In short, it runs like this: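 CYP2C9 activity was measured with a P450-Glo proluciferin substrate. Enzyme–substrate mix was held with compound for 10 min at room temperature, then NADPH regeneration solution was added for 1 h at 37C. Luciferin product was read as luminescence.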
Cytochrome P450 2C9 (Homo sapiens), sequence (P11712 whole entry, looked up): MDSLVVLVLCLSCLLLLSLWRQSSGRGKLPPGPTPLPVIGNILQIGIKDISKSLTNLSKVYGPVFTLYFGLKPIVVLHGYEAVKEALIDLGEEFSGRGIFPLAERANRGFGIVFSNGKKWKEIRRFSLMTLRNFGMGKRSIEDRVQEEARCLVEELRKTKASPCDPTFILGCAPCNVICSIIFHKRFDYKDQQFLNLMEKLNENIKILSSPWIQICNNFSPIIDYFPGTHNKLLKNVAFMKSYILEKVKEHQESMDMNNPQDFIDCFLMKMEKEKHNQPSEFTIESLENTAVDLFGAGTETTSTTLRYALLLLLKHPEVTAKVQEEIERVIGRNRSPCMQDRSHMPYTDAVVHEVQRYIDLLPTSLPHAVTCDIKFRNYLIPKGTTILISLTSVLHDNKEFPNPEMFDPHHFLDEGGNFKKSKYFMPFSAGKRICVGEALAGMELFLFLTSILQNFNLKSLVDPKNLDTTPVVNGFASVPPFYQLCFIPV
(In general: In a reporter assay the amount or activity of a reporter protein is the signal.)

The target of experiment [10] is Cytochrome P450 1A2 (Homo sapiens) (UniProt P05177). The experiment in a line: Cytochrome P450 Family 1 Subfamily A Member 2 (CYP1A2) small molecule antagonists: luciferase reporter qHTS assay (AID 1671199). Also: nearly all actives have a fitted effect of over 50% in size. Also: potency is read from the fitted curve at half-maximal effect. In short, it runs like this: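 Room-temperature CYP1A2 reaction with proluciferin substrate: compounds added from DMSO, 10 min preincubation, NADPH regeneration for 1 h. Luciferin detection reagent then added; luminescence recorded as RLU.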
Cytochrome P450 1A2 (Homo sapiens), sequence (P05177 whole entry, looked up): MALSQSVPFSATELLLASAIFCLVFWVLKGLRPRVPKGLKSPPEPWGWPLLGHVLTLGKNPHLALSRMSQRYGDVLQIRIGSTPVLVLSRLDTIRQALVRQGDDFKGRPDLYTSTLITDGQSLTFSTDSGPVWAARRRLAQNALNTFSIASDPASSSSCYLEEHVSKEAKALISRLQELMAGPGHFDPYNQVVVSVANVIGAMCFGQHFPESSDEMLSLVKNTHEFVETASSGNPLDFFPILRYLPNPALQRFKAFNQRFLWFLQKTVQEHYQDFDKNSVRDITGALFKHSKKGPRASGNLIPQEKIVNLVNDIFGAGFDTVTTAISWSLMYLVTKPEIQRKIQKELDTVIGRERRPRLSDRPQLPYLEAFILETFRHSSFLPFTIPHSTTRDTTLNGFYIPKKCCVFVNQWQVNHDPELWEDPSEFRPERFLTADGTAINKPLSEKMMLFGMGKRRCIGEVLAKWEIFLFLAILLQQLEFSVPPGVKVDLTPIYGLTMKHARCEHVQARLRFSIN

In experiment [11] the target is Voltage-gated inwardly rectifying potassium channel KCNH2 (Homo sapiens) (UniProt Q12809). The experiment is described as follows: Human Ether-a-go-go-Related Gene (hERG) channel small molecule antagonists: fluorescence cell-based qHTS assay (AID 1671200). Also: nearly all actives have a fitted effect of over 50% in size. Also: potency is read from the fitted curve at half-maximal effect. In short, it runs like this: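 Thallium flux as potassium surrogate: FluxOR II dye loaded 1 h at room temperature into hERG-expressing U2OS cells, then stimulus buffer added after 10 min. Kinetic 480 nm excitation/540 nm emission read, 2 min.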
Voltage-gated inwardly rectifying potassium channel KCNH2 (Homo sapiens), sequence (Q12809 whole entry, looked up): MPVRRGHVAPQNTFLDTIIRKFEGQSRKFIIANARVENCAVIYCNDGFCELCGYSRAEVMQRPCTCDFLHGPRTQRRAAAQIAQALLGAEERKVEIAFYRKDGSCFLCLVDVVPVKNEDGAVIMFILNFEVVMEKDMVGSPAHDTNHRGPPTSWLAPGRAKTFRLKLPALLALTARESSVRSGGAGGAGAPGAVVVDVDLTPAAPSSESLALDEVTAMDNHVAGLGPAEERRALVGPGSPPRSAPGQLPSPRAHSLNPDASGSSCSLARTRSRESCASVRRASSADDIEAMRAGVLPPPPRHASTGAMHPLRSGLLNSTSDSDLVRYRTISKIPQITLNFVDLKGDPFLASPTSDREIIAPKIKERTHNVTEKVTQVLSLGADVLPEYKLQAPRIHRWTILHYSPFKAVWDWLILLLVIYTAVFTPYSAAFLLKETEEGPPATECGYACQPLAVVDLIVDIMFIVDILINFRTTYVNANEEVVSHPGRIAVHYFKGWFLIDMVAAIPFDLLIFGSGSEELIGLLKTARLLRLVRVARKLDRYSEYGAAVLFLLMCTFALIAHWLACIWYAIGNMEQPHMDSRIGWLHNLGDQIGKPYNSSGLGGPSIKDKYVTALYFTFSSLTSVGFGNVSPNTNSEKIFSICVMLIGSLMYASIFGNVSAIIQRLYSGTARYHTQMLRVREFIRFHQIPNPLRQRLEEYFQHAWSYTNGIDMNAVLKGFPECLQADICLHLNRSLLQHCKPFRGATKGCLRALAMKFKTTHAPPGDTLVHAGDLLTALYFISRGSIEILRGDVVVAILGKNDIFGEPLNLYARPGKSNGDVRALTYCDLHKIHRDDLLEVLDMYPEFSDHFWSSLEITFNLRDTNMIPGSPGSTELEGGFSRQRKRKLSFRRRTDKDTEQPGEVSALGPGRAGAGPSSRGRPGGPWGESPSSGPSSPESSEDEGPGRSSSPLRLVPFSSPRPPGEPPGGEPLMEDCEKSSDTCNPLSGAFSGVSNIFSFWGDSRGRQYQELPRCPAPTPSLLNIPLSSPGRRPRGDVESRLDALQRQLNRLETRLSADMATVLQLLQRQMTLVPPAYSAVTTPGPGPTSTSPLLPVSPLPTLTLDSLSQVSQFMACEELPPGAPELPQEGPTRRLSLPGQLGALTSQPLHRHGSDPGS
For orientation: Block of hERG is tested as a sign of cardiac risk.

In experiment [12] the target is Cytochrome P450 3A4 (Homo sapiens) (UniProt P08684). The experiment is described as follows: Cytochrome P450 Family 3 Subfamily A Member 4 (CYP3A4) small molecule antagonists: luciferase reporter qHTS assay (AID 1671201). Also: nearly all actives have a fitted effect of over 50% in size. Also: potency is read from the fitted curve at half-maximal effect. In short, it runs like this: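 Recombinant human CYP3A4 converts a proluciferin substrate to luciferin over 1 h at room temperature after NADPH regeneration solution is added (compound preincubated 10 min); detection reagent stops reaction, luminescence read 20 min later as relative units.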
Cytochrome P450 3A4 (Homo sapiens), sequence (P08684 whole entry, looked up): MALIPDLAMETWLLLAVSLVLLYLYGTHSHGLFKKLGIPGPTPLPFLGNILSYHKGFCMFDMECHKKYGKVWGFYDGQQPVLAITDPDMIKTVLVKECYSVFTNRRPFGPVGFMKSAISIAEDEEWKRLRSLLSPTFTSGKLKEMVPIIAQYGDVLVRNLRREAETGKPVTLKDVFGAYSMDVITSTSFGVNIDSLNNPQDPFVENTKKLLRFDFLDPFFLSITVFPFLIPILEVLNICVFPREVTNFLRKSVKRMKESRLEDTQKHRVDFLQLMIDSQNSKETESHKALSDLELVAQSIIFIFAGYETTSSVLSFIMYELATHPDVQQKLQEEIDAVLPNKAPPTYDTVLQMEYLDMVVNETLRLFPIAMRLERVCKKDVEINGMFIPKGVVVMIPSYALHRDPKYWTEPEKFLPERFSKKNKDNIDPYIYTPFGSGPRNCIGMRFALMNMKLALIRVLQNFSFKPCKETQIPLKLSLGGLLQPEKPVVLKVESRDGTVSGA

The target in experiment [13] is Nuclear receptor subfamily 1 group I member 2 (Homo sapiens) (UniProt O75469). The experiment in a line: Human pregnane X receptor (PXR) small molecule agonists, qHTS assay (AID 1346982). Also: nearly all actives have a fitted effect of over 35% in size. Also: potency is read from the fitted curve at half-maximal effect. In short, it runs like this:
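Tox21 qHTS; PXR-Luc HepG2; compounds pinned from DMSO; 24 hr, 37 C; ONE-Glo luciferase detection, 30 min room temperature.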

Experiment [14] deals with Acetylcholinesterase (Homo sapiens) (UniProt P22303). The experiment in a line: Acetylcholinesterase (AChE) small molecule antagonists: enzyme-based qHTS assay (AID 1347397; calls by dose curve; also: nearly all actives have a fitted effect of over 55% in size). To be noted: Potency: AChE enzyme activity inhibition. In short, it runs like this:
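Tox21 library chemicals are tested in qHTS format against recombinant human AChE. The enzyme, dispensed at 50 mU/mL, sits with compound for 30 min at room temperature. A DTNB–acetylthiocholine cocktail follows, and colour is read after 10 min.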

Experiment [15] in a line: Caspase-3/7 induction in CHO-K1 cells by small molecules, qHTS cell viability counter screen (AID 1346979). Also: nearly all actives have a fitted effect of over 35% in size. The method in brief:
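Cytotoxicity counter screen: CellTiter-Fluor added to compound-treated wild-type CHO-K1 cells at 16 h (37C, 5% CO2), fluorescence measured 1 h later; same wells as caspase-3/7 measurement.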

Cytochrome P450 2D6 (Homo sapiens), sequence (P10635 whole entry, looked up): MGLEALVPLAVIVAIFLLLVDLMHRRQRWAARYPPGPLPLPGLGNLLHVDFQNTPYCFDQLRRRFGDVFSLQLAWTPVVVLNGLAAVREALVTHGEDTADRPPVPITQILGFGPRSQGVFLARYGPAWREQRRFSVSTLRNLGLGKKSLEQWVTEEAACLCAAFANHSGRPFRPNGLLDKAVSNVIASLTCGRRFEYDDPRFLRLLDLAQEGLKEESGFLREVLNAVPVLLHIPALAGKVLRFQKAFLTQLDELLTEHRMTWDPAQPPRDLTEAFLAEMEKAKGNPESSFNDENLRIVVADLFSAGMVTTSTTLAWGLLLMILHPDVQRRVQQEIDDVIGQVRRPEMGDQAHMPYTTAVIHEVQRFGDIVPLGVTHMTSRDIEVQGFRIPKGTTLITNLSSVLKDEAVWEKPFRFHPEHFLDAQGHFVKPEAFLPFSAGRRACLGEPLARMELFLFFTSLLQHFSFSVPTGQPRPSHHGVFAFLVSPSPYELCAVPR
Nuclear receptor subfamily 1 group I member 2 (Homo sapiens), sequence (O75469 whole entry, looked up): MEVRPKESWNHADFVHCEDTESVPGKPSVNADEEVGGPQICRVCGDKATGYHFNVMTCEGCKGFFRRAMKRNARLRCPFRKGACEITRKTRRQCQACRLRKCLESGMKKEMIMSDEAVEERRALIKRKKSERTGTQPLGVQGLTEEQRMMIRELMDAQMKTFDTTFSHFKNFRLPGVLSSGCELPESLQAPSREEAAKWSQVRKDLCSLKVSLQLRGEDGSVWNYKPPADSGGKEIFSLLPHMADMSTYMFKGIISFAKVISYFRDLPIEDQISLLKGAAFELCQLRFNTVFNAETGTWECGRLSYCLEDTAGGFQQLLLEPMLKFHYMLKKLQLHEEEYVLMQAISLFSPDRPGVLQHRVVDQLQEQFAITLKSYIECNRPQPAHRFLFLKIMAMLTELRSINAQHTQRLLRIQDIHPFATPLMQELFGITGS
Acetylcholinesterase (Homo sapiens), sequence (P22303 whole entry, looked up): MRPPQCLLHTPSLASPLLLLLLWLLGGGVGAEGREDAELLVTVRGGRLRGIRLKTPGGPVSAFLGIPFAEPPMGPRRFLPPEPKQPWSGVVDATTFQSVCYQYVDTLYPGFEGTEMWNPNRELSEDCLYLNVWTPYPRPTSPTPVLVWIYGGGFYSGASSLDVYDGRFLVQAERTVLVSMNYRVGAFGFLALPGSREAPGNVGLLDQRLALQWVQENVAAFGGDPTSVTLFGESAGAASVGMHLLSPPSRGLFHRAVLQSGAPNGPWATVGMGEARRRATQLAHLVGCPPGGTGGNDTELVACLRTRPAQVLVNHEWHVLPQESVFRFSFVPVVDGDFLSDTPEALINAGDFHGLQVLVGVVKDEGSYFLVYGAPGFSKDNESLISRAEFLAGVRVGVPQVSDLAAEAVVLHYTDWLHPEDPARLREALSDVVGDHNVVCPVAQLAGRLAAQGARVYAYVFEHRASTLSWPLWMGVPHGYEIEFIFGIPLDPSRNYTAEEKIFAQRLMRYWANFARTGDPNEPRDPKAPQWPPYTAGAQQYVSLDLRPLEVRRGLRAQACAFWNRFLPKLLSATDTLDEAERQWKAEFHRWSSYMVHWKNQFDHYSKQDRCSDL

For `CNC(=O)Oc1cc(C)cc(C(C)C)c1`, the Potency result in experiment [1], in experiment [2], in [3], in [9], in experiment [11] and in [12] was “inactive” each time. For the same compound, the Potency in experiment [4] was 0.633 µM (active); in [5], 0.178 µM (active); in experiment [6], 5.03 µM (active); in experiment [7], 39.9 µM (active); in experiment [8], 20 µM (active); in [10], 20 µM (active).

Turning to `N#Cc1c2ccccc2cc2ccccc12`, the Potency result in experiment [1], in [2], in [4], in [14], in [5] and in [6] was “inactive” throughout. In addition, the Potency entry in [7], in experiment [8], in experiment [11] and in experiment [12] was “inactive” each time. Further, the Potency in [13] was 27.3 µM (active); in experiment [10] it was 0.2 µM (active).

For the compound `[C-]1=CC=CC1.[Cl][Zr+2][Cl].c1cc[cH-]c1`, the Potency result in [15], in [2], in experiment [3] and in experiment [11] was “inactive” in each case.

On to `CCCCCCCc1ccc(O)cc1`, for which the Potency entry in [2], in [4], in experiment [14], in experiment [5], in experiment [6] and in [12] was “inactive” each time. The Potency was 61.1 µM (active) in [13], 35.6 µM (active) in experiment [9] and 35.6 µM (active) in experiment [10].

Regarding `Nc1ccc(Cl)cc1C(=O)c1ccccc1F`, the Potency entry in experiment [1], in experiment [2], in experiment [4], in [14], in [5] and in [6] was “inactive” in each case. Also, the Potency result in experiment [11] and in experiment [12] was “inactive” in each case. In addition, the Potency in experiment [13] was 29.8 µM (active); in [8], 11 µM (active); in experiment [9], 17.4 µM (active); in experiment [10], 15.5 µM (active).

For `CCOP(=S)(OCC)Oc1cc(C)nc(N(CC)CC)n1`, the Potency entry in experiment [1], in experiment [2], in experiment [3], in experiment [14], in experiment [6] and in experiment [11] was “inactive” throughout. Further, the Potency in experiment [13] was 17.2 µM (active); in experiment [7], 50.2 µM (active); in experiment [8], 0.399 µM (active); in [9], 11.2 µM (active); in [12] it was 0.633 µM (active).

Consider `CN1CCc2cc3c(cc2C1O)OCO3` (centres undefined), for which the Potency entry in [1], in [2], in experiment [9], in experiment [11] and in experiment [12] was “inactive” each time. For the same compound, the Potency in experiment [7] was 2.01 µM (active); in experiment [10], 40.2 µM (active).

On to `CC(=O)C(Cl)C(=O)N(C)C` (centres undefined), for which the Potency result in experiment [1], in experiment [2], in [3], in [4], in [5] and in [6] was “inactive” in each case. In addition, the Potency result in experiment [9], in experiment [10], in experiment [11] and in experiment [12] was “inactive” each time.

As for `C[C@]12CC[C@H]3[C@@H](CCC4=CC(=O)CC[C@@H]43)[C@@H]1CC[C@@H]2OC(=O)CCc1ccco1`, the Potency result in [1], in experiment [3], in [4], in experiment [14], in experiment [5] and in [6] was “inactive” throughout. Besides, the Potency result in experiment [7] and in experiment [8] was “inactive” throughout. The Potency in [9] was 17.4 µM (active); in experiment [11], 10.7 µM (active).

As to `c1ccc2c(c1)cc1ccc3cccc4ccc2c1c34`, the Potency was 6.99 µM (active) in [1], 5.55 µM (active) in experiment [13] and 0.363 µM (active) in experiment [10]. The Potency entry in experiment [2], in [4], in experiment [14], in experiment [5], in [6] and in [8] was “inactive” each time. In addition, the Potency entry in experiment [11] and in experiment [12] was “inactive” throughout.

Turning to `CNC(=O)CSP(=O)(OC)OC`, the Potency entry in experiment [1], in [2], in experiment [3], in experiment [13], in experiment [14] and in experiment [5] was “inactive” throughout. Moreover, the Potency entry in experiment [6], in [8], in experiment [9], in [11] and in experiment [12] was “inactive” in each case.
